Bioassay records as filed in PubChem.
Shown are actives, neighbours in structure and some others; about 2.4% of the full set was active somewhere.
Anthrax LT inh: inhibitors of anthrax lethal toxin internalization | Potency, µM (doses to about 40 µM), inactives show at the top dose activity change, negative = inhibition, actives largely listed as inhibitors | AID 912 | Cells, anthrax lethal toxin internalization, FRET ratio (460/530) | 70,000 tested, 0.67% active; further: on the % scale 0 is the no-effect control and ±100 the full control effect; nearly all actives have a fitted effect of over 50% in size
AmpC inh det: AmpC beta-lactamase inhibition, detergent assay; 71,000 tested, 0.09% active; Potency, µM (titrated, usually from 28.7 µM), without a hit: at the highest dose activity change, negative = inhibition; P00811; purified AmpC, nitrocefin hydrolysis with detergent; active means well fitted curve in the direction sought with a large enough effect; inconclusive means small, poorly fitted or top-dose-only effect; further: on the % scale 0 is the no-effect control and ±100 the full control effect
Target sequence (P00811 whole entry, looked up): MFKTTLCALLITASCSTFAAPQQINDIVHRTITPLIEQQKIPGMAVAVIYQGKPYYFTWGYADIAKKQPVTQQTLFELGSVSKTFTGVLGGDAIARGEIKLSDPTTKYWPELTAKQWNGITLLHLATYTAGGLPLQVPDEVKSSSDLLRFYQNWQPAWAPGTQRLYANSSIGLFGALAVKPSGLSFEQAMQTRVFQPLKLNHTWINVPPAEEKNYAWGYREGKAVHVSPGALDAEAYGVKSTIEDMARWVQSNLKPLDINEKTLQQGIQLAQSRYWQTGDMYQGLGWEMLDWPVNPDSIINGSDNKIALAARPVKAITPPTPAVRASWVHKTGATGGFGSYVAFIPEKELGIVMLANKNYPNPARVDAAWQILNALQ
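E. coli AmpC (5.3 nM) in 20 mM phosphate pH 7.0 with 0.01% Triton X-100, preincubated 15 min RT with compound; nitrocefin (2 uL of 800 uM stock) hydrolysis followed by 480 nm absorbance every 20 s over 4 min.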
AmpC inh no det: inhibitors of E. coli AmpC beta-lactamase without detergent | P00811 | AmpC nitrocefin hydrolysis, absorbance 480 nm, no detergent | Potency, µM (series often up to 28.7 µM), inactives show top-dose activity change, negative = inhibition | 71,000 tested, 1.8% active; further: % of control where 0% means no effect
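Enzyme, pH 7.0 phosphate. Compound titrations were pre-incubated with AmpC for 15 min at room temperature before nitrocefin (stock 800 uM) addition; product formation was recorded at 480 nm every 20 s for 4 min.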
Prx2 Sm inh: Schistosoma mansoni Prx2 inhibition; S. mansoni Prx2 activity coupled to TGR/GSH (TGR is thioredoxin glutathione reductase), NADPH fluorescence loss, qHTS; Potency, µM; 65,000 tested, 0.07% active
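Prx2 activity was followed as the loss of NADPH fluorescence (ex 365/em 450 nm), read every 30 sec for 8 min after H2O2 start. The enzyme mix (50 nM Prx2, 25 nM TGR, GSH, NADPH; pH 7.4 phosphate buffer) was incubated with compound for 15 min at room temperature first.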
Active calls of the source: *; [ ] = another dose, or the depositor's remark. Unless noted, the call rests on the fitted dose curve. Potency means the concentration at half of the fitted maximal effect.

NCCc1ccc(S(=O)(=O)O)cc1[N+](=O)[O-] was read as Anthrax LT inh -1%[8 µM], AmpC inh det -2%[5.75 µM], AmpC inh no det 3%[5.75 µM] and Prx2 Sm inh >57.
Screening O=C(O)/C=C\C(=O)Nc1ncn[nH]1 returned Anthrax LT inh -3%[8 µM], AmpC inh det -4%[5.75 µM], AmpC inh no det 10%[5.75 µM] and Prx2 Sm inh >57.
`C=C1C/C(=C\C)C(=O)O[C@@H]2CCN3CC=C(COC(=O)[C@]1(C)O)[C@H]23` gave AmpC inh det -3%, AmpC inh no det -5% and Prx2 Sm inh >57.
CC(=O)N1C[C@@H]2C[C@H](C1)c1cccc(=O)n1C2 was read as Anthrax LT inh inconclusive, AmpC inh det 2%, AmpC inh no det 3% and Prx2 Sm inh >57.
C=CCn1c(COc2ccc(CC)cc2)nnc1SC/C(O)=C(\C#N)c1nc2ccccc2[nH]1 was read as Anthrax LT inh 0%, AmpC inh det 5%, AmpC inh no det 1.3µM* and Prx2 Sm inh >57.
CCOc1ccc2[nH]c(C)c(CN(C)C)c(=O)c2c1 was read as Anthrax LT inh inconclusive, AmpC inh det -3% and AmpC inh no det -3%.
For CCOc1ccc(Cn2nnc(C(=O)NCc3ccc(OC)cc3)c2N)cc1 the results were Anthrax LT inh -16%, AmpC inh det 15%, AmpC inh no det 4µM*[single pt active] and Prx2 Sm inh >57.
Cn1c(=O)c2nc(-c3ccc(Cl)cc3Cl)oc2c2ccccc21 was read as Anthrax LT inh -19%, AmpC inh det 13%, AmpC inh no det 2.5µM* and Prx2 Sm inh >57.
`O=S(=O)(c1ccccc1)N1CCC2(CCCN(c3ccccc3)C2)CC1` gave Anthrax LT inh inconclusive, AmpC inh det 1%, AmpC inh no det 4% and Prx2 Sm inh >57.
Screening Cc1cc(C)cc(OCC(=O)Nc2cccc(-c3nnc(-c4ccco4)o3)c2)c1 returned Anthrax LT inh -10%, AmpC inh det -2%, AmpC inh no det 29% and Prx2 Sm inh >57.
For Cc1nc2ccc(S(=O)(=O)NC(C(=O)N3CCC(C)CC3)C(C)C)cc2s1 (centres undefined) the results were Anthrax LT inh -11%, AmpC inh det 23%, AmpC inh no det 4µM*[single pt active] and Prx2 Sm inh >57.
`N#CCCn1c(=O)c(-c2ccc(Cl)cc2)nc2cnc(N3CCNCC3)nc21` gave Anthrax LT inh inconclusive, AmpC inh det 0%, AmpC inh no det 98% and Prx2 Sm inh >57.
For CCC(C)NC(=O)CCC(=O)Nc1ccc2nc(N3CCOCC3)cc(C)c2c1 (centres undefined) the results were Anthrax LT inh 6%, AmpC inh det -4%, AmpC inh no det 31% and Prx2 Sm inh >57.
`COC(=O)c1cccc(C(=O)Nc2ccc(C)cc2)n1` gave Anthrax LT inh 5µM*, AmpC inh det -4%, AmpC inh no det 23% and Prx2 Sm inh >57.
For c1ccc2c(c1)c1c3n2CCNC3CCC1 (centres undefined) the results were Anthrax LT inh inconclusive, AmpC inh det -4%, AmpC inh no det 11% and Prx2 Sm inh >57.
`Cc1ccc(C[C@H](Cc2nc3ccccc3[nH]2)c2nc3ccccc3[nH]2)cc1` gave Anthrax LT inh inconclusive, AmpC inh det 1%, AmpC inh no det -10% and Prx2 Sm inh >57.
For CCOC(=O)c1c(-c2ccc(C)o2)csc1NC(=O)CSc1nnnn1-c1ccccc1 the results were Anthrax LT inh inconclusive, AmpC inh det 0%, AmpC inh no det 13µM* and Prx2 Sm inh >57.
Screening CCn1c2ccccc2c2cc(CN3CCN(C(=O)c4ccco4)CC3)ccc21 returned Anthrax LT inh inconclusive, AmpC inh det -6% and AmpC inh no det 148%.
For O=C(NCCc1ccccc1)c1ccc(-n2cnnn2)cc1 the results were Anthrax LT inh 9%, AmpC inh det 17%, AmpC inh no det 4% and Prx2 Sm inh >57.
`Cc1ccc2ccccc2c1[N+](=O)[O-]` gave Anthrax LT inh 1%, AmpC inh det 11% and AmpC inh no det -8%.
O=C(Nc1cc(Cl)ccc1Cl)c1noc2c1CCCC2 was read as Anthrax LT inh -16%, AmpC inh det 11%, AmpC inh no det 4µM*[single pt active] and Prx2 Sm inh >57.
Screening O=c1c(-c2ccc(Cl)cc2)nc2cnc(N3CCOCC3)nc2n1-c1ccccc1 returned Anthrax LT inh inconclusive, AmpC inh det 0%, AmpC inh no det -2% and Prx2 Sm inh >57.
`Cc1oc(C(C)(C)C)cc1C(=O)Nc1ccc2c(c1)OCCO2` gave Anthrax LT inh inconclusive, AmpC inh det -2%, AmpC inh no det 16% and Prx2 Sm inh >57.
Screening CC1CCC(NC(=O)c2cc3c(=O)n(C)c4ccccc4c3n2C)CC1 (centres undefined) returned Anthrax LT inh -18%, AmpC inh det 18%, AmpC inh no det 4µM*[single pt active] and Prx2 Sm inh >57.
For CC(C)(C)NC[C@@H](O)COc1ccccc1C1CCCC1 the results were Anthrax LT inh -13%[3.58 µM], AmpC inh det -2%[12.8 µM], AmpC inh no det 3%[12.8 µM] and Prx2 Sm inh >57.
`O=C1c2ccccc2C(O)N1c1ccc(Cl)cc1` (centres undefined) gave Anthrax LT inh -14%, AmpC inh det 7%, AmpC inh no det -8% and Prx2 Sm inh >57.
Screening Cn1c(C(=O)NCC2CCCO2)cc2c(=O)n(C)c3ccccc3c21 (centres undefined) returned Anthrax LT inh 5%, AmpC inh det 12%, AmpC inh no det 4µM*[single pt active] and Prx2 Sm inh >57.
`CCOc1ccccc1CNC(=O)c1cc2occc2n1C` gave Anthrax LT inh -28%, AmpC inh det inconclusive, AmpC inh no det 10µM*[single pt active] and Prx2 Sm inh >57.
`NC(=O)C1(N2CCCCC2)CCN(C(=O)c2cccs2)CC1` gave Anthrax LT inh 11%, AmpC inh det 12%, AmpC inh no det 4µM*[single pt active] and Prx2 Sm inh >57.
`CCN1C[C@@]2(COC)[C@H](O)C[C@H](OC)[C@@]34[C@@H]5C[C@@]6(O)[C@H](OC(=O)c7ccccc7)[C@H]5[C@@](OC(C)=O)([C@H]([C@@H](OC)[C@H]23)[C@H]14)[C@H](O)[C@@H]6OC` gave Anthrax LT inh inconclusive, AmpC inh det -1%, AmpC inh no det 7% and Prx2 Sm inh >57.
Screening CCOC(=O)N1CCN(C(=O)c2cnn3ccccc23)CC1 returned Anthrax LT inh 5%, AmpC inh det 25%, AmpC inh no det 4µM*[single pt active] and Prx2 Sm inh >57.
COc1cccc(C2CC(c3cccc(OC)c3)n3nc(N)nc3N2)c1 (centres undefined) was read as Anthrax LT inh 3%, AmpC inh det 12%, AmpC inh no det 4µM*[single pt active] and Prx2 Sm inh >57.
For Cc1ccc(C(=N)c2ccccc2Cc2cccc3ccccc23)c2ccccc12 the results were Anthrax LT inh 2.5µM*, AmpC inh det -2%[5.75 µM], AmpC inh no det 2%[5.75 µM] and Prx2 Sm inh >57.
Screening CCn1c2ccccc2c2cc(NC(=O)c3ccco3)ccc21 returned Anthrax LT inh 13µM*, AmpC inh det 8% and AmpC inh no det -5%.
